{
  "source": "PubChem BioAssay",
  "data": [
    {"assay": "inhibitors of PAF-induced NFkB signaling in CF airway cells, dose response, cell-based, uHTS hits, panel, cytotoxicity readout (AID 624344)", "settings": "CF bronchial epithelial cells, PAF-induced NFkB reporter inhibition, with PAF, run 1; at 79 µM (top of the series) unless noted", "units": {"inhibition": "%"}, "values": [
      {"smiles": "CC(C)Cc1nc2oc3c(NCC4CCCO4)ncnc3c2c2c1CCC2", "note": "(stereo not drawn)", "inhibition": 101},
      {"smiles": "C[C@@H]1CN([C@H](C)CO)C(=O)c2cc(NC(=O)Nc3ccc(C(F)(F)F)cc3)ccc2O[C@H]1CN(C)S(=O)(=O)c1cccs1", "inhibition": 113},
      {"smiles": "COc1ccc(-c2cc(=O)oc3c(C)c(O)ccc23)cc1", "inhibition": 94.8},
      {"smiles": "C=CCOc1c(OC)cc(/C=N/Nc2cccc(C(=O)O)c2)c(Br)c1Br", "inhibition": 103},
      {"smiles": "Cc1nc(N2CCC(C(N)=O)CC2)c2c(-c3cccs3)csc2n1", "inhibition": 97.5},
      {"smiles": "CC1CCc2c(sc3ncnc(N4CCOCC4)c23)C1", "note": "(stereo not drawn)", "inhibition": 114},
      {"smiles": "CC(C)C[C@H]1CNC(=S)N1C[C@H]1CCCN1C[C@H](Cc1ccccc1)N1C[C@H](Cc2ccc(O)cc2)N(CC2CCCCCC2)C1=S", "inhibition": 103},
      {"smiles": "O=C(Nc1cccc(S(=O)(=O)N2CCCCC2)c1)Nc1ccc(Cl)cc1Cl", "inhibition": 103},
      {"smiles": "O=C(c1nnsc1S(=O)c1ccc(Cl)cc1)N1CCOCC1", "note": "(stereo not drawn)", "inhibition": 95.6},
      {"smiles": "COc1ccc(-c2cc(NC=O)c3ncc(-c4ccc(OC)c(OC)c4)n3c2)c(OC)c1", "inhibition": 95.1},
      {"smiles": "COc1ccc(-n2c(C)c(C(C)=O)c3cc(O)ccc32)cc1", "inhibition": 117},
      {"smiles": "CCc1cc(SC#N)cc(C)c1NC(=O)CCl", "inhibition": 107},
      {"smiles": "Fc1ccc(-n2cc(-c3ccccc3)c3c(N4CCOCC4)ncnc32)cc1", "inhibition": 110},
      {"smiles": "O=C1OC(c2ccccc2)(c2cc(Br)ccc2O)c2ccccc21", "note": "(stereo not drawn)", "inhibition": 105},
      {"smiles": "C#CCN(C[C@@H]1[C@@H](OC(=O)NCc2ccco2)[C@@H](OC(=O)NCc2ccco2)Cn2c(=O)ccc(=O)n21)S(=O)(=O)c1ccc(C)cc1", "inhibition": 98.7},
      {"smiles": "COc1ccc(C2CNC(=O)C2)cc1OC1CCCC1", "note": "(stereo not drawn)", "inhibition": 84.8},
      {"smiles": "Cc1cccc(N(Cc2cc(=O)[nH]c3ccccc23)C(=O)CCl)c1", "inhibition": 95.1},
      {"smiles": "Cc1cc(C)c(O)c(CN(C)Cc2cc(Cl)cc(Cl)c2O)c1", "inhibition": 109},
      {"smiles": "CC1(Cc2ccc(Cl)cc2)C(=O)Nc2ccc(-c3cccnc3)cc21", "note": "(stereo not drawn)", "inhibition": 107},
      {"smiles": "Cc1ccc(Sc2c(C=O)c3ccccc3n2C)cc1", "inhibition": 105},
      {"smiles": "CS(=O)(=O)c1ncc(Cl)c(C(=O)Nc2ccc(OC(F)F)cc2)n1", "inhibition": 91.4},
      {"smiles": "COc1ccc(OC)c(N(CCN2C(=O)c3ccccc3C2=O)C(=O)CCl)c1", "inhibition": 106},
      {"smiles": "CCOC(=O)C1=C(CC)Nc2ccccc2N=C1NC(=O)Nc1ccc(Cl)c(Cl)c1", "inhibition": 113}
    ]}
  ]
}
